Common to all, as to assay: DAPPL (digital affinity profiling via proximity ligation, sequencing); 10 mM Tris-HCl pH 7.5, 50 mM NaCl, 1 mM DTT, 4% glycerol, room temperature, 30 min; GST-TFs on glutathione beads, 16-mer random dsDNA library, 0.1% formaldehyde crosslink after washing; high values mean tight binding
Common to all, as to details: protein: recombinant; tags: N-terminal GST; dsDNA, one strand shown

The target of one assay is T1, ETV2 (Homo sapiens, UniProt O00321 1-342).
T1 sequence: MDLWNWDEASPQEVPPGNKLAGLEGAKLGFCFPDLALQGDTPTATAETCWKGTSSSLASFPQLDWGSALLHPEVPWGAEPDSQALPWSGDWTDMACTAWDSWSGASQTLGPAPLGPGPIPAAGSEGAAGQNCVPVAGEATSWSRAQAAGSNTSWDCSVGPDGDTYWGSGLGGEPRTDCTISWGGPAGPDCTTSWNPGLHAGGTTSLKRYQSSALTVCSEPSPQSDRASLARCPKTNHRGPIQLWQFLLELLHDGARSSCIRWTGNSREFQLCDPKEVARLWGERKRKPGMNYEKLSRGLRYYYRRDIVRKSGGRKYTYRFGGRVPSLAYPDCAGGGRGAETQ
The procedure, abridged: (§1)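 The binding signal reported is, for every hexamer, its read frequency for a factor over its read frequency for the tag-only sample. Reads came from pools of yeast-expressed, GST-fused human transcription factors on glutathione beads, barcoded with DNA and mixed with that sample, which were incubated with 200 nmole of a random double-stranded 16-mer DNA library in Tris/NaCl/DTT/glycerol buffer at room temperature for 30 min. After washing, the pools were crosslinked with 0.1% formaldehyde, proximity-ligated with BsaI/T4 ligase for 1 h at 37 °C, PCR-amplified and sequenced on an Illumina NextSeq500.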

For the next assay, the target named is T2, ELF3 (Homo sapiens, UniProt P78545 1-371).
T2 sequence: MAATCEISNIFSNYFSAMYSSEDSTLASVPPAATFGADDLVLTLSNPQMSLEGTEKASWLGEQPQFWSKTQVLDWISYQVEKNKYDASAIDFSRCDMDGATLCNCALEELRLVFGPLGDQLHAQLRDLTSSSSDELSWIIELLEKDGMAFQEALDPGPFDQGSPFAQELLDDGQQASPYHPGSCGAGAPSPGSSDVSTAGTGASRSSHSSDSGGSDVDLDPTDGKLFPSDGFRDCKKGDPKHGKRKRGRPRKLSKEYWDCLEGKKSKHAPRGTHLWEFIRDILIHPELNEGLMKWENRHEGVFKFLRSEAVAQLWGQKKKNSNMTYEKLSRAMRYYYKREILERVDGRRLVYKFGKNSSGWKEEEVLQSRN
The procedure, abridged:
as §1

A further assay concerns the target ETV1 (Homo sapiens, UniProt P50549 1-477). The procedure, abridged: as §1
Another assay deals with T3, ERF (Homo sapiens, UniProt P50548 1-548).
T3 sequence: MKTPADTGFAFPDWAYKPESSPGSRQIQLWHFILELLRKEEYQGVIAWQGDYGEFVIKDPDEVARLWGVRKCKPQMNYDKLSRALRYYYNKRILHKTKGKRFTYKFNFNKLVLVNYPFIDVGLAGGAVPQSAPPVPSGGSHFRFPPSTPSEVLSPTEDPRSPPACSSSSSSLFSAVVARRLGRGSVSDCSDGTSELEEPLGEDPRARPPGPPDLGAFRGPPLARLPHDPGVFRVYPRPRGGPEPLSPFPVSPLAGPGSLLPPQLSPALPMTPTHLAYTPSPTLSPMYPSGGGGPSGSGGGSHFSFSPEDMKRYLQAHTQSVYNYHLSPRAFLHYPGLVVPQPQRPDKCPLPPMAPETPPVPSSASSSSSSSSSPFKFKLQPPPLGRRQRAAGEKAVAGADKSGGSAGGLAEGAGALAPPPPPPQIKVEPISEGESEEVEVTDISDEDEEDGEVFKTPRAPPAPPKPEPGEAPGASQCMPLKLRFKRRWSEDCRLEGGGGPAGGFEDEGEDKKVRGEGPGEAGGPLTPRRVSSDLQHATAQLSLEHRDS
The procedure, abridged:
as §1

A further assay addresses T4, ETV3L (Homo sapiens, UniProt Q6ZN32 1-361).
T4 sequence: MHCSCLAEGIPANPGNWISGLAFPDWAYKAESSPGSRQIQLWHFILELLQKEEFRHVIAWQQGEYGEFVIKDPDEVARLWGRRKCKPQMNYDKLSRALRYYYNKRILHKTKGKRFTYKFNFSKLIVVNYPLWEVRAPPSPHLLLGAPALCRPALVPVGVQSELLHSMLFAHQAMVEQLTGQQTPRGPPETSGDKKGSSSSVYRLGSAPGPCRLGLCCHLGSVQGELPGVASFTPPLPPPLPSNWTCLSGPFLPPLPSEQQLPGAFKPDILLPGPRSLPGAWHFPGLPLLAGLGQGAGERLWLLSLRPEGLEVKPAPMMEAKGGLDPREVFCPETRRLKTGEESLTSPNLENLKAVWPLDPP
The procedure, abridged: as §1

For a further assay, the target named is T5, ETS2 (Homo sapiens, UniProt P15036 1-469).
T5 sequence: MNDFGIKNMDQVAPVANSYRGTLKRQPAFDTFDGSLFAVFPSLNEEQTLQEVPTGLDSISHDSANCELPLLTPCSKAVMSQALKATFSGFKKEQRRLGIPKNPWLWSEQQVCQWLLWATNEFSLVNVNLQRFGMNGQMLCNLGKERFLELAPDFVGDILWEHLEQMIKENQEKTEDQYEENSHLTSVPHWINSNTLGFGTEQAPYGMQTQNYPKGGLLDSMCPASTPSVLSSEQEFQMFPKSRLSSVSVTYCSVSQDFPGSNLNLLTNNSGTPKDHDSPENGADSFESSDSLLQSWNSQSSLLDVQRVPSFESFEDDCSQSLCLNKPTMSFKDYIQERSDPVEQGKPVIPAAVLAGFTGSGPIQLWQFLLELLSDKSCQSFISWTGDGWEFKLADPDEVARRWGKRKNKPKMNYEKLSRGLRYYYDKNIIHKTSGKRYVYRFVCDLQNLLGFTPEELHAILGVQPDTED
The procedure, abridged:
as §1

The target of a further assay is T6, SPDEF (Homo sapiens, UniProt O95238 1-335).
T6 sequence: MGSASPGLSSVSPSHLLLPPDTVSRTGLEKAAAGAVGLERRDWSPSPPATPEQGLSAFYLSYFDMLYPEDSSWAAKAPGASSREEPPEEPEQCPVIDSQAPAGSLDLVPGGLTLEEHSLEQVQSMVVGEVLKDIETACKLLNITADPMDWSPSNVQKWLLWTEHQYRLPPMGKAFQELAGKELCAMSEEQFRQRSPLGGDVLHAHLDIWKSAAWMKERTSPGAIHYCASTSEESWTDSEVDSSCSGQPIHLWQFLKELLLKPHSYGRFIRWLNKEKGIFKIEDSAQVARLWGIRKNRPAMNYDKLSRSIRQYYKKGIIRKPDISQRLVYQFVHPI
The procedure, abridged: as §1

The target in the next assay is T7, ETV7 (Homo sapiens, UniProt Q9Y603 1-341).
T7 sequence: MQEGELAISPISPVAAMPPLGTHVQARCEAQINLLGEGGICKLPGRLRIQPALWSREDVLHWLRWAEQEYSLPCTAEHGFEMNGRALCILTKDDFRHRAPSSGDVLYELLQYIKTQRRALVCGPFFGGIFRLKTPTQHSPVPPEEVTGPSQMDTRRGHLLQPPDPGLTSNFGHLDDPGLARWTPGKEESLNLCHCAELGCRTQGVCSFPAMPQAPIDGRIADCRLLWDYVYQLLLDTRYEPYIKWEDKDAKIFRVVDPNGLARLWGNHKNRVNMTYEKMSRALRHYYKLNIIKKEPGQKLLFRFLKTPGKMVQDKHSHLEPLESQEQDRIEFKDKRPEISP
The procedure, abridged: as §1

The next assay addresses T8, ETV3 (Homo sapiens, UniProt P41162-2 1-143).
T8 sequence: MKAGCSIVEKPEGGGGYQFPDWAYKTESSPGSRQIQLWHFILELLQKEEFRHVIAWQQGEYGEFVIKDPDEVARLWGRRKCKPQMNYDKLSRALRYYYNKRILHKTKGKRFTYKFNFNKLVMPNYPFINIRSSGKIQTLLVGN
The procedure, abridged:
as §1

The next assay deals with ETV6 (Homo sapiens, UniProt P41212 1-452). The procedure, abridged: as §1
Chain of ETV6 (P41212 whole entry): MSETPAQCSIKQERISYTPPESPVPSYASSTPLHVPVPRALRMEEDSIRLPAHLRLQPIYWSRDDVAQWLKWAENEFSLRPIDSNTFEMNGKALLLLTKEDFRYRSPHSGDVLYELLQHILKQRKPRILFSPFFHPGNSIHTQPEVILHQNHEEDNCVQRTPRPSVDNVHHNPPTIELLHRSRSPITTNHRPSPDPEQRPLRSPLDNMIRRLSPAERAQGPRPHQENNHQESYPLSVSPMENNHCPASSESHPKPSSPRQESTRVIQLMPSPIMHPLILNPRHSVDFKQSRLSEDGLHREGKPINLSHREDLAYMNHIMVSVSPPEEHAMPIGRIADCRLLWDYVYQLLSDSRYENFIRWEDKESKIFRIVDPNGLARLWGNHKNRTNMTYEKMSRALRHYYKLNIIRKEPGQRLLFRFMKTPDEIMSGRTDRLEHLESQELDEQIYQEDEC

Chain of ETV1 (P50549 whole entry): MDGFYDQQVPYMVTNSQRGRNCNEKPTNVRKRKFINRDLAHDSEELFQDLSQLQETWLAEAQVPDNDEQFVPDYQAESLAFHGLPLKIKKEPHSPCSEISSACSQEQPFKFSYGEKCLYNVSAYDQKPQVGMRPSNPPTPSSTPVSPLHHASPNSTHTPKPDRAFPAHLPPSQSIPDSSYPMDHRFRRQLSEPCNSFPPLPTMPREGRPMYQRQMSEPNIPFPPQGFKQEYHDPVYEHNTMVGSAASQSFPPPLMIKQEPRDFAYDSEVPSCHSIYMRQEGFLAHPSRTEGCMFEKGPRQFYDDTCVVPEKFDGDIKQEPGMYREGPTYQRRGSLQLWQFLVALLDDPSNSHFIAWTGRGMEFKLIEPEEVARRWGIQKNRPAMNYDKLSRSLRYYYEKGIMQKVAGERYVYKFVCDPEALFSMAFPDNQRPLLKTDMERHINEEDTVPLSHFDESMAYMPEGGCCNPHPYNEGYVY

In the case of CCCAAA, the binding signal is 1.3 fold enrichment (6-mer frequency, TF over GST control) in the assay with ETV2; 1.2 fold enrichment (6-mer frequency, TF over GST control) with ELF3; 1.08 fold enrichment (6-mer frequency, TF over GST control) with ETV1; 1.11 fold enrichment (6-mer frequency, TF over GST control) in the assay with ERF; 1.12 fold enrichment (6-mer frequency, TF over GST control) with ETV3L; 1.02 fold enrichment (6-mer frequency, TF over GST control) in the assay with ETS2. The binding signal is 1.06 fold enrichment (6-mer frequency, TF over GST control) with SPDEF; 1.09 fold enrichment (6-mer frequency, TF over GST control) with ETV7; 1.02 fold enrichment (6-mer frequency, TF over GST control) with ETV3; 1.1 fold enrichment (6-mer frequency, TF over GST control) with ETV6.

The values are drawn from article PMC7862700, “An all-to-all approach to the identification of sequence-specific readers for epigenetic DNA modifications on cytosine”.
